# GC-A act: GC-A (human) enzyme activation. P16066. HEK293 GC-A cells, cGMP TR-FRET, EC30 ANP; 0% at EC30 ANP, 100% saturating ANP. activation, % at 10 µM. 370,000 compounds, 0.14% hits. AID 1671463; in the data active = activation above about 40%
# Dyrk1A ADPGlo: Dyrk1A (rat) kinase inhibition. Q63470. inhibition, % at 12.5 µM. ADP-Glo luminescence, NFATc1 peptide. AID 504441. 310,000 compounds, 0.43% hits; in the data active = inhibition above about 50%;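 also: plate controls were vehicle with enzyme for no effect and no enzyme for full effect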
# GC-B act: GC-B (human) receptor activation. HEK293-GC-B cells, CNP EC30, cGMP TR-FRET; 0% at EC30 CNP, 100% saturating CNP. activation, % at 10 µM. 370,000 compounds, 0.11% hits;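 active = activation at 10 µM reaching about 35% in either raw or pattern-adjusted values, limit read from the data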
# aDG glyco up: alpha-DG glycosylation activation; 360,000 compounds, 0.22% hits; AID 624168; activation, % at 10 µM; Pro5-aDG cells, alpha-DG glycosylation AlphaScreen (IIH6); 0% Pro5, 100% B10-LARGE cell signal;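 active = activation of at least 8% versus controls, or a plate z-score of at least 8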;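 also: Pro5 are CHO cells carrying HIG-tagged alpha-DG that lacks glycosylation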
# HSF-1 act: increases HSF-1 driven luciferase reporter signal. NIH3T3-HGL HSF-1 luciferase reporter, MG132, 8 h; 100% = twice DMSO control signal. activation, % at 9 µM. 300,000 compounds, 1.7% hits. AID 504408;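 active = mean replicate activation of at least 50% with a set share of replicates each reaching 50%; inconclusive = only one of those two conditions met; inactive = mean below 50% and too few replicates reaching it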;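 also: 0% = median of the neutral control wells and 100% = twice that signal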
# HSF1 inh: HSF1 inhibition | activity change, negative = inhibition, % at 7.5 µM (by protocol) | 300,000 compounds, 0.77% hits | NIH3T3-HGL HSE-luciferase, MG132-induced, luminescence 8 h; hits give low values | AID 2098;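 active = more than half of replicate wells show activity change below -50%, luminescence cut by over half; inconclusive = some wells, but at most half, below -50%; inactive = no replicate well below -50%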;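 also: luciferase reports HSF-1 transcriptional activity via heat shock element; 0% = median of DMSO wells and -100% = zero luminescence signal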
# Active calls of the source: *; ? = inconclusive; · = not tested or not shown. An excerpt weighted towards active compounds, which were near 2.5% of everything screened.
SMILES,GC-A act,Dyrk1A ADPGlo,GC-B act,aDG glyco up,HSF-1 act,HSF1 inh
O=c1[nH]c2ccc(NC(=S)Nc3ccccc3Cl)cc2[nH]1,0,45,-4,0,-1,-13
CCc1ccc(OCc2nnc(SCCN3CCOCC3)n2C)cc1,-2,-4,1,0,13,1
Cc1ccc(OCC(=O)Nc2ccccc2C(=O)N2CCCCC2)cc1,-1,-4,-3,0,-64,-53*
O=C(CNC(=O)c1ccco1)Nc1ccc2c(c1)OCCO2,4,0,-4,0,-70,-67*
CCNc1oc(-c2cccc3ccccc23)nc1C#N,13,2,-1,0,44,26
O=C(NCCc1ccccc1)C1CCN(S(=O)(=O)N2CCCCC2)CC1,4,2,3,0,5,-2
Cc1c(O)ccc(/C(Cc2ccc3ccccc3n2)=N\O)c1O,20,6,0,0,70*,38
CCOc1cc(C(=O)OCC(=O)Nc2ccc(SC(F)F)cc2)cc(OCC)c1OCC,0,-5,2,0,-9,-5
CC1(C)CC(=O)C2=C(C1)OC(N)=C(C#N)C2c1cccs1 (stereo unspecified),4,-4,1,0,-6,-1
NC(=O)C1CCN(C(=O)CNC(=O)c2ccc(Br)o2)CC1,-1,·,5,0,-2,1
CC1(C)CC(=O)C(C=Nc2cccnc2)=C(O)C1,1,-5,2,0,133*,79
Cc1c(/C(O)=C2\C(=O)C(=O)N(CCN(C)C)C2c2ccccc2)cnn1-c1ccccc1 (stereo unspecified),6,·,-4,0,-63,-63*
CCOc1ccccc1N(C)C(=O)Cn1ncc2c([nH]c3ccccc32)c1=O,1,-9,1,0,-2,-1
COc1cc(C2c3cc4c(cc3C(O)C3COCC23)OCO4)cc(OC)c1OC (stereo unspecified),-1,·,-4,0,·,·
CCOC(=O)c1cnc(SCCc2ccccc2)nc1N,9,7,-3,0,88*,54
Cn1cc([N+](=O)[O-])c(C(=O)Nc2ccc(-c3nc4ccccc4o3)cc2)n1,-3,2,-3,0,285*,281
O=C(COc1cccc(C(F)(F)F)c1)Nc1ccc2[nH]ncc2c1,0,33,-2,0,-6,-4
COc1ccc(C(=O)Nc2c(C)cc(C)cc2C)cc1OC,3,-1,3,0,-13,-2
Cc1ccc(S(=O)(=O)N(C)c2cc(S(N)(=O)=O)c(C)cc2C)cc1,-3,-1,1,0,17,1
C/C(=N\Nc1cc(N2CCOCC2)ncn1)c1ccc(O)cc1,-5,36,-6,0,-1,-6
COc1ccc(-c2cc(-c3ccccc3)c(C#N)c(S(C)(=O)=O)n2)cc1,20,1,5,0,71*,54
O=c1[nH]c2ccccc2nc1/C=C/c1ccccc1,1,0,-4,0,99*,62
CN(CC(=O)Nc1cccc(F)c1)C(=O)c1cccc(-n2cccc2)c1,-6,2,2,0,8,-5
CCn1ncc(/C=C/C(=O)c2ccccc2)c1C,3,3,1,0,53*,26
CC(Oc1ccc(Cl)cc1)C(=O)/C=C/N(C)C (stereo unspecified),-3,-5,7,0,54*,11
SMILES,GC-A act,Dyrk1A ADPGlo,GC-B act,aDG glyco up,HSF-1 act,HSF1 inh
O=C(CN1C(=O)NC2(CCCc3ccccc32)C1=O)Nc1cccc(S(=O)(=O)N2CCCCC2)c1 (stereo unspecified),3,-4,1,0,58*,24
CCN(CCS(=O)(=O)c1ccc(Cl)cc1)C(=O)Nc1ccccc1,4,·,-8,0,-73,-64*
Cn1c2ccc(F)cc2c2ncn(CCN3CCOCC3)c(=O)c21,-1,3,-3,0,160*,79
CCc1cc([N+](=O)[O-])cc(CC)c1N,-3,70*,-7,0,15,-1
O=C(Cc1cccs1)N1CCN(S(=O)(=O)c2ccc(Br)cc2)CC1,-3,0,-2,0,9,1
O=C(CSc1nnc(-c2cccs2)o1)N1CCc2ccccc21,3,-3,-4,0,23,6
Cc1ccc(SCC(=O)NCCC2=CCCCC2)cc1,1,1,6,0,30,19
Cc1ccc(CC2CC(=O)N(Cc3ccco3)C2=O)cc1 (stereo unspecified),0,7,-1,0,73*,42
CC(=O)c1sc(C(C)(C)C)cc1NC(=O)c1ccccc1C(=O)O,47*,0,26,0,7,-7
CCOc1cc(N2CCOCC2)c(OCC)cc1NC(=O)c1cc(-c2ccco2)nc2ccccc12,4,-5,2,-1,-78,-77*
N#CCSc1nc2ccccc2c2nc3ccccc3n12,8,2,10,0,68*,36
CS(=O)(=O)c1ccc(Nc2nc(C(N)Cc3ccccc3)cs2)cc1 (stereo unspecified),2,·,-1,0,·,·
COC(=O)C1(Cc2ccccc2)NC(c2ccccc2C)C2C(=O)N(c3ccc4c(c3)OCO4)C(=O)C21 (stereo unspecified),1,4,-2,0,-80,-73*
COc1cccc(CNC(=O)[C@@H]2CCCN2C(=O)[C@H]2CCCCN2C(=O)c2ccccc2)c1,2,·,-6,0,·,·
Cc1ccc(NC(=O)Cn2c(=O)c(C)nc3ccccc32)cc1,0,-4,1,0,2,2
CC1=C(C(=O)N2CCOCC2)C(c2ccc(-c3ccccc3)cc2)NC(=S)N1 (stereo unspecified),79*,2,70*,0,-4,2
CCOc1ccc(NC(=S)N(CCCN2CCCC2)Cc2cccn2Cc2ccc(Cl)cc2)cc1,-3,1,-4,0,-10,4
CC(O)CNc1nc2sc3c(c2c(=O)n1Cc1ccco1)CCCCC3 (stereo unspecified),0,-3,0,0,-37,-24
